Shown are actives, neighbours in structure and some others; about 17% of the full set was active somewhere.
TDP1 cell CPT: DT40-hTDP1 cell growth loss with CPT; chicken DT40 Tdp1-/-;hTDP1 cells + 20 nM CPT, ATP luminescence, 48 h; Potency, µM (doses to about 46.2 µM), without a hit: at the highest dose activity change, negative = growth inhibition, most hits filed as inhibitors; actives 12% (n = 420,000); also: % is scaled to controls: 0 for no effect and ±100 for the full control effect; nearly all actives have a fitted effect of over 55% in size
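Chicken DT40 Tdp1-/- cells complemented with human TDP1, 400 cells/well, exposed to compounds plus 20 nM camptothecin for at least 48 h at 37 C; viability read as ATP content by CellTiter-Glo luminescence.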
TGFb SMAD3 inh: inhibitors of TGF-b signaling; HepG2 CAGA-GFP TGF-b/SMAD3 reporter, GFP fluorescence, 18 h; TGF-beta stimulated, 500 pg/mL final; Potency, µM (highest dose often 46.1 µM), for inactives: at the highest dose activity, negative = inhibition, most hits filed as inhibitors; actives 1.2% (n = 410,000); also: % is scaled to controls: 0 for no effect and ±100 for the full control effect; nearly all actives have a fitted effect of over 65% in size
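TGF-beta reporter screen: HEPG2 CAGA-GFP, 1% FBS, 500 pg/mL TGF-beta final, 18 h; per-cell GFP summed per well; curves fitted and categorized by class.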
HT1080 IDH1KD tx: kills HT-1080 cells with IDH1 knockdown; HT-1080 IDH1 knockdown viability, ATP luminescence, 48 h; Potency, µM (doses to about 46.1 µM), without a hit: at the top dose activity, negative = toxicity, hits mostly cytotoxic; actives 2% (n = 360,000); AID 686971;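 also: 0% = DMSO wells and -100% = cell-free medium wells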
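Assay cells: HT-1080 with IDH1 knockdown, 750 per well, RPMI/5% FBS. Exposure: 48 h at 37 °C following 2 h pre-incubation. Read: CellTiter-Glo luminescence; fitted concentration-response, curve class assigned.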
HepG2 viability: kills HepG2 cells in TGF-b inhibitor counter-screen; HepG2 CAGA-GFP viability, ATP luminescence, 18 h; Potency, µM (highest dose often 46.1 µM), for the others: top-dose activity change, negative = cytotoxicity, most hits filed as cytotoxic; actives 0.76% (n = 410,000)
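HepG2 CAGA-GFP cells (1000/well, DMEM with 1% FBS) received compound, then TGF-beta at 500 pg/mL final, and were incubated 18 hours at 37 degrees C. Viability was read by CellTiter-Glo luminescence. Media-only wells were set as complete cell-killing and DMSO as no toxicity.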
HT1080-NT tox: kills 2HG-producing HT-1080-NT fibrosarcoma cells; actives 1.6% (n = 360,000); HT-1080-NT fibrosarcoma viability, CellTiter-Glo ATP luminescence, 48 h; Potency, µM (series often up to 46.1 µM), for inactives: at the top dose activity, negative = less viability, actives largely listed as cytotoxic;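 also: NT is the 2HG producing partner of a matched IDH1 knockdown line; 0% = DMSO-treated cells and -100% = media-only wells without cells; nearly all actives have a fitted effect of over 55% in size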
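Read-out is CellTiter-Glo luminescence after 10 minutes at room temperature, following 48 hours' compound treatment of HT-1080-NT cells (750 cells/well, RPMI, 5% FBS, 37 degrees C).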
DT40 TDP1 no CPT: qHTS for Inhibitors of human tyrosyl-DNA phosphodiesterase 1 (TDP1): qHTS in cells in absence of CPT; DT40 Tdp1-/- hTDP1 cells, no CPT, ATP luminescence, 48 h; actives 15% (n = 420,000); Potency, µM (series often up to 46.2 µM), inactives show at the top dose activity change, negative = growth inhibition, hits mostly inhibitors; also: % is scaled to controls: 0 for no effect and ±100 for the full control effect; nearly all actives have a fitted effect of over 55% in size
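Growth of hTDP1-complemented DT40 Tdp1-knockout cells is measured by ATP luminescence after at least 48 hr compound exposure at 37 °C, with DMSO substituting for the 20 nM CPT used in the parallel screen.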
Starred values were filed as active, the others as inactive; ? = inconclusive; · = not tested or not shown; [ ] = dose if it differs, or a comment. Calls follow the shape of the dose curve; as a rule, active = well fitted curve in the direction sought with a large enough effect; inconclusive = small, poorly fitted or top-dose-only effect, or another doubt; inactive = no such curve, though single readings can be large; an effect the other way counts as inactive or inconclusive. Potency is read from the fitted curve at half-maximal effect.

SMILES	TDP1 cell CPT	TGFb SMAD3 inh	HT1080 IDH1KD tx	HepG2 viability	HT1080-NT tox	DT40 TDP1 no CPT
COc1ccc(OC)c(/C=N/NC(=O)c2cc3c(OC)cc(OC)cc3[nH]2)c1	?	-19%	?	18%	?	?
O=C(NCCN1CCOCC1)c1cccc(S(=O)(=O)NCc2ccccc2)c1	6%	-9%	4%	4%	5%	0%
CCCC(=O)OCc1cnc(C)c2oc(=O)c(C(=O)Nc3ccccc3)cc12	·	2%	·	-6%	·	·
Cc1ccccc1CSCc1ccc(C(=O)NCCCN2CCOCC2)o1	-2%	-1%	16%	3%	8%	2%
CCCC1C(=O)Nc2ccccc2N1C(=O)c1cccc(C)c1 (centres undefined)	-26%	0%	-5%	-10%	-3%	-11%
COc1ccccc1NCC(=O)N/N=C/c1cccnc1	-14%	5%	-1%	5%	-3%	0%
CC(C)C(=O)NC(c1cccc([N+](=O)[O-])c1)c1c(O)ccc2ccccc12 (centres undefined)	4%	-1%	-22%	3%	-23%	-12%
CC(C)(C)c1ccc(S(=O)(=O)n2c(CN3CCOCC3)nc3ccccc32)cc1	21µM*	-4%	-10%	-8%	-16%	?
O=CNc1cc(-c2cccc(O)c2)cn2c(-c3ccc(F)cc3)cnc12	18µM*	?	?	-20%	?	21µM*
C/C(=N\Nc1nc2ccccc2[nH]1)c1cc2ccccc2o1	?	?	?	-42%	?	18µM*
CCN(CC)c1ccc(-c2nc3cnccn3c2NC2CCCC2)cc1	21µM*	0%	3%	-19%	8%	?
CCC(Sc1nnc2c3ccccc3n(CC)c2n1)C(=O)Nc1ccc(NC(C)=O)cc1 (centres undefined)	?	-28%	·	-8%	·	21µM*
COc1ccc(C(=O)C2CCCN(Cc3nc4ccccc4nc3C)C2)cc1OC (centres undefined)	-23%	0%	-19%	-30%	-3%	?
NC(c1csc(Nc2ncccn2)n1)C1CCCCC1 (centres undefined)	?	2%	-1%	0%	-26%	?
O=C(NNC(=O)C12CC3CC(CC(C3)C1)C2)c1ccccn1	4.1µM*	?	?	-44%	-21%	5.2µM*
CCNCc1ccc(OCc2ccccc2F)c(OC)c1	-27%	16%	-12%	-7%	-12%	?
COc1ccc(N2CCN(C(=O)CCS(=O)(=O)c3ccc4c(c3)NC(=O)C(C)S4)CC2)cc1 (centres undefined)	?	-26%	0%	-7%	-2%	10µM*
O=C(Nc1nc2c(s1)CCCC2)c1ccc(N2C(=O)CCC2=O)cc1	1%	4%	1%	-2%	10%	1%
Cc1ccc2cccc(NC(=O)c3ccc(C#N)cc3F)c2n1	-18%	4%	·	-10%	·	-12%
O=c1[nH]c2cc3c(cc2cc1C(c1nnnn1C1CCCC1)N1CCSCC1)OCCO3 (centres undefined)	23µM*	-13%	-13%	-84%	-7%	18µM*
COc1cccc(CNC(=O)Cn2c(=O)n3nc(-c4cccc(C)c4)nc3c3ccccc32)c1	16µM*	-7%	·	-12%	·	15µM*
CCC(=O)N1CCc2cc(Br)cc(S(=O)(=O)CCC(=O)NCCc3ccccc3)c21	-4%	1%	?	-17%	?	?
O=C(c1ccc2c(=O)n(CCc3ccccc3)c(=O)[nH]c2c1)N1CCN(c2ccc(F)cc2)CC1	12µM*	?	-15%	-13%	-9%	13µM*
CN(C)CCNC(=O)c1cccc(-c2cnc3c(NC=O)cc(-c4cccc(F)c4)cn23)c1	?	20µM*	?	13µM*	?	?
Cc1cccc(NC(=S)N(Cc2cccs2)Cc2cc3cc(C)cc(C)c3[nH]c2=O)c1	13µM*	-2%	4%	-3%	5%	9.2µM*
SMILES	TDP1 cell CPT	TGFb SMAD3 inh	HT1080 IDH1KD tx	HepG2 viability	HT1080-NT tox	DT40 TDP1 no CPT
COc1ccc(NC(=O)Nc2nc3c(s2)CCCC3)cc1	?	0%	11%	-7%	5%	23µM*
COc1ccccc1/C=C/c1nc2ccccc2c(=O)o1	-8%	1%	-18%	-19%	-5%	-19%
Cc1ccc(N(CC(=O)NCc2ccc(F)cc2)S(=O)(=O)c2c(C)nn(C)c2C)cc1	?	?	-10%	8%	0%	?
CS(=O)(=O)Nc1ccc(C2=NN(C(=O)c3ccco3)C(c3ccccc3F)C2)cc1 (centres undefined)	?	-1%	-9%	-9%	-3%	18µM*
CCC(=O)N(Cc1cc2c(C)ccc(C)c2[nH]c1=O)C1CCCCC1	?	?	-11%	-14%	-11%	16µM*
Cc1sc(NC(=O)CN(Cc2ccc(F)cc2)C(=O)C(C)(C)C)c(C(N)=O)c1C	13µM*	-12%	-10%	2%	-1%	8.2µM*
Cc1ccc(OCC(=O)N/N=C\c2c(C)[nH]n(-c3ccccc3)c2=O)c([N+](=O)[O-])c1	3.7µM*	?	-23%	-7%	-16%	4.1µM*
CS(=O)(=O)c1cnc(-c2ccccc2)nc1-c1ccccc1Cl	1%	11%	-1%	-2%	-10%	-1%
CSc1ccc(CN(C)CC(=O)Nc2ccc(NC(C)=O)cc2)cc1	-24%	3%	-1%	14%	0%	?
C=CCOc1ccc(C(=O)c2ccccc2)c(OCC(=O)NC2(C#N)CCCC2)c1	?	1%	-18%	-10%	?	?
CC(C)(C)OC(=O)N1CCC(c2c(C(=O)NCc3cccs3)cnn2-c2cccc(F)c2)CC1	?	-12%	·	-14%	·	16µM*
O=C(CCCn1c(=O)c2ccccc2n(Cc2ccccc2)c1=O)NCc1ccco1	12µM*	8%	?	0%	?	15µM*
O=C(/C=C/c1ccccc1Cl)N(c1ccccn1)C1CCCCC1	?	0%	27%	5%	?	16µM*
Cc1ccc(S(=O)(=O)N2[C@H](CC(=O)Oc3ccccc3)OC[C@@H]2C(C)C)cc1	13µM*	·	-2%	·	0%	13µM*
CC(C)C(=O)N1CCN(c2ccc(NC(=O)c3cccs3)cc2)CC1	?	-1%	2%	2%	1%	?
O=C(CCc1nnc(CCCCc2ccccc2)o1)NCCCc1cccnc1	?	7%	-21%	2%	-18%	?

Compound activity as filed in PubChem BioAssay.
